An excerpt weighted towards active compounds, which were near 1.4% of everything screened.
Mac1 fbg inh = inhibitors of human CD11b/CD18 binding to fibrinogen; K562 CD11b/CD18 adhesion to fibrinogen, ATPlite luminescence; Mn2+ added to activate the integrin; inhibition, % at 10 µM; actives 0.54% (n = 93,000); P05107+P11215;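 active = primary inhibition of 50% or more at 10 µM, then 40% or more on retest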
S1P2 antag = antagonists of human S1P2 receptor; O95136; cell-based S1P2 antagonist assay, inhibition at 5 uM; inhibition, % at 5 µM; actives 0.21% (n = 97,000); AID 736; in the data active = inhibition above about 45%;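 also: CRE beta-lactamase reporter cells expressing human S1P2 stimulated with S1P; 0% = agonist at EC80 alone and 100% = agonist plus reference antagonist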
Target sequence (O95136 whole entry, looked up): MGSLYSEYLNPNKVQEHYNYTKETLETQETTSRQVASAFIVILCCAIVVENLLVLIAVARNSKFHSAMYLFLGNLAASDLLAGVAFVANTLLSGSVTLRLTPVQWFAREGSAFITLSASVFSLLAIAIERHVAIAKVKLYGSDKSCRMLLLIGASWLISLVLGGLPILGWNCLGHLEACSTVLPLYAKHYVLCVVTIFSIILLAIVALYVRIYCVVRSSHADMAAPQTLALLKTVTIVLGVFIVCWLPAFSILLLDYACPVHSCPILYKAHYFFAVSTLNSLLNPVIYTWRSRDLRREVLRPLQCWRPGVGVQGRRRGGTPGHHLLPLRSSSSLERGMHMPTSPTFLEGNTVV
Mac1 fbg enh = increases human CD11b/CD18 adhesion to fibrinogen | actives 0.07% (n = 93,000) | P05107+P11215 | activation, % at 10 µM | K562 CD11b/CD18 adhesion to fibrinogen, ATPlite luminescence;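 active = 10 µM primary screen giving 50% or more activity, confirmed by 40% or more on retest at that dose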
S1P2 agonist = S1P2 (human) receptor agonism. O95136. activation, % at 4.5 µM. actives 0.46% (n = 97,000). S1P2-expressing cell line, agonist reporter read-out; in the data active = activation above about 16%;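 also: 0% = vehicle low control and 100% = maximal reference agonist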
GALR2 antag = blocks the human galanin receptor 2 | AID 828 | GALR2-expressing cells, antagonist mode | inhibition, % at 4 µM | actives 0.39% (n = 140,000); in the data active = inhibition above about 27%;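 also: cells stimulated with galanin 1-16 at roughly its EC80; 0% = agonist challenge control and 100% = basal control without agonist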
GALR2 ag = activates the human galanin receptor 2; GALR2-expressing cells, agonist activation read-out; O43603; activation, % (test concentration not listed); actives 0.48% (n = 140,000); AID 803; in the data active = activation above about 5%, passing the limit was not always enough;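 also: 0% = vehicle buffer wells and 100% = reference agonist at full effect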
Active calls of the source: *; / = not tested or not shown.

SMILES	Mac1 fbg inh	S1P2 antag	Mac1 fbg enh	S1P2 agonist	GALR2 antag	GALR2 ag
O=[N+]([O-])c1cc([N+](=O)[O-])c2cccnc2c1Oc1ccccc1O	90.0*	/	-9.5	/	-14.6	-0.7
O=C(COc1ccccc1-c1ccccc1)N/N=C/c1ccc2ccccc2c1	/	/	/	/	12.3	6.8*
O=C(CSc1nc2ccccc2[nH]1)Nc1ccccc1F	2.4	-23.9	-3.2	-3.3	1.1	-1.5
C=CCSc1cc(C)nc2c(-c3ccc(Cl)cc3)c(C)nn12	-2.0	-35.2	-6.3	23.0*	-9.4	0.5
O=S(=O)(Nc1nc2ccccc2s1)c1ccc(Br)s1	100.6*	-6.4	-11.8	-2.8	8.2	-0.3
Cc1ccc(S(=O)(=O)CCC(=O)N2CCc3ccccc32)cc1	-2.0	-7.6	-1.4	41.5*	-6.7	-0.8
O=C(COC(=O)[C@@H]1CCCN1C(=O)c1cccs1)NCCc1ccccc1	-7.2	-11.4	1.6	-0.8	6.0	-1.2
CCOCCOC(=O)C(C)Oc1ccc(Oc2ncc(Cl)cc2Cl)cc1 (stereo not drawn)	10.2	/	-2.8	/	-1.9	-0.3
CCN(CC)c1c2c(c(C#N)c3nc4ccccc4n13)CCC2	/	-36.4	/	19.5*	3.8	0.8
Cc1[nH]n(-c2ccccc2)c(=O)c1N=Nc1nccs1	56.1*	-19.5	0.7	-5.0	13.3	-2.2
COc1ccc(OC)c(C2C(C(=O)Nc3nc4ccccc4s3)=C(C)NC3=C2C(=O)CCC3)c1 (stereo not drawn)	11.7	-19.6	-1.0	23.7*	0.6	14.2*
Cc1noc(C)c1COc1ccc(C(=O)OCC(=O)NC23CC4CC(CC(C4)C2)C3)cc1	55.9*	-17.7	0.7	-5.7	-17.6	-3.1
CCCCCCCCC[n+]1cccc2c3ccccc3ccc21	105.9*	47.6*	-9.8	-2.7	2.1	0.0
CCOC(=O)CSc1nc2c(c(=O)n(C)c(=O)n2C)n1CCCc1ccccc1	-1.0	-1.5	7.4	-3.3	9.9	-1.3
O=S1(=O)C=C(Sc2nc3cc(Cl)ccc3o2)c2ccccc21	-10.2	94.0*	-2.4	-10.6	9.9	-1.0
COC(=O)C1=C(O)/C(=C\c2ccc(O)c(OC)c2)N=C1C	-12.3	21.8	-6.6	-3.6	3.5	-3.5
COC(=O)c1c(NS(=O)(=O)c2ccc3ccccc3c2)sc2c1CCCC2	51.7*	-8.7	-0.2	-6.3	-0.6	-6.4
CCn1c(=O)cc(OCC(=O)Nc2cccnc2)c2ccccc21	0.9	-9.0	2.3	-1.1	1.8	-1.3
COc1ccccc1OCC(=O)c1[nH]c(C)c(C(C)=O)c1C	/	50.6*	/	-3.5	-1.1	-2.2
Cc1ccccc1CN1C(=O)C2(OCCCO2)c2ccccc21	-17.5	-20.1	1.9	-0.5	-2.4	-0.3
CC(C)(C)c1cc(C(c2cccnc2)N2CCN(CCO)CC2)cc(C(C)(C)C)c1O (stereo not drawn)	52.3*	13.0	-5.7	-4.7	7.0	0.7
CC1(C)C=C(c2ccc(C=O)s2)CC(C)(C)N1	-5.3	0.9	-2.1	-9.4	4.4	-0.6
CN1CCN(S(=O)(=O)c2cc([N+](=O)[O-])ccc2N2CCCCCC2)CC1	-20.4	-22.6	-1.2	-5.8	-1.8	-3.0
Cc1nccn1S(=O)(=O)c1cc([N+](=O)[O-])ccc1Cl	/	/	/	/	1.2	-0.6
O=c1[nH]c(=O)n(C2CCCCCC2)c(O)c1C=NCc1ccc(F)cc1	7.7	-27.7	-3.2	10.8	-14.3	2.1
SMILES	Mac1 fbg inh	S1P2 antag	Mac1 fbg enh	S1P2 agonist	GALR2 antag	GALR2 ag
COc1ccccc1C1CN(c2ccccc2)N=C1c1cccs1 (stereo not drawn)	-20.7	-32.4	-2.0	33.4*	-2.0	60.8*
S=C(NC1CCCCC1)N1CCN(Cc2ccccc2)CC1	/	/	/	/	-6.0	-1.0
O=[N+]([O-])c1c(NCCCO)cc(Sc2ccc(Cl)cc2)c2nonc12	/	/	/	/	8.5	5.0*
CC1=C(C(=O)NC2CCCCC2C)C2(CCC(C)CC2)OC1=O (stereo not drawn)	1.7	/	6.2	/	4.9	-1.0
CCCCCCCCCCCCCCCC[n+]1cccc2ccccc21	106.0*	/	-6.6	/	10.6	-2.2
Cc1noc2ncnc(Sc3ccccc3Cl)c12	3.2	55.3*	-2.5	-7.8	10.0	-1.7
CSCCC1C(=O)OC2(C)CC(C)(C)NC(=S)N12 (stereo not drawn)	/	-14.9	/	-1.6	4.0	-3.9
COCCNC(=O)CN(C(=O)Cn1nnc2ccccc21)c1ccccc1	-4.7	-7.9	-3.0	-2.8	-3.6	0.3
N#Cc1c(C(F)(F)F)cc(-c2ccc(Cl)cc2)[nH]c1=O	104.1*	2.1	-11.2	-4.6	2.3	1.8
CCOc1ccc(OCc2cccc(C(=O)O)c2)cc1	58.8*	/	-1.1	/	/	/
COc1ccccc1Nc1nc(-c2cccs2)cs1	17.4	20.5	0.4	-4.5	17.0	-1.8
CC(=O)c1ccc(NC(=O)c2cccs2)cc1	-10.4	-10.2	-1.5	-0.6	-3.0	-2.0
O=C(COc1ccc(Br)cc1Br)NC(=S)N1CCCc2ccccc21	60.2*	11.9	-6.2	-3.6	1.0	-2.0
Cc1cccn2c(=O)c3cc(C#N)c(=NC(=O)c4ccncc4)n(CCCOC(C)C)c3nc12	4.3	-12.9	-0.8	17.5*	-12.6	2.0
CCOC(=O)c1c(NC(=S)NC(=O)c2ccc(Cn3cc(Cl)cn3)o2)sc2c1CCCCC2	3.6	-18.3	69.0*	-6.8	2.3	-0.3
CCOC(=O)Cc1nnc2c(Nc3ccccc3F)nc3nonc3n12	99.4*	-8.9	-11.1	-1.2	-10.0	0.3
CCN(CC)c1nc(-c2ccc(Cl)cc2)cc(C(F)(F)F)c1C#N	10.0	-5.2	-2.3	-2.1	10.7	0.0
Nc1nnc(-c2cc3ccccc3oc2=O)s1	1.2	7.3	-0.6	-7.8	17.2	-3.2
CC(C)n1c(=N)c(C(=O)NCCc2ccccc2)cc2c(=O)n3ccccc3nc21	/	-68.3	/	94.4*	-21.9	17.5*
CCCCOc1ncnc2c1[nH]c1ccc(OCC)cc12	4.6	-7.6	-0.9	-4.1	15.1	-3.6
Clc1ccc2oc(-c3cccnc3NCc3ccccc3)nc2c1	-2.3	-18.4	3.3	25.0*	-12.9	3.0
Cc1ccc(-c2nc(-c3ccccc3)no2)c(Cl)c1	104.2*	13.1	-10.0	-5.2	5.6	-3.8
CCc1ccc2nc(Nc3nc(COC)cc(=O)[nH]3)nc(C)c2c1	/	-19.3	/	19.3*	-1.5	-1.3
CCCn1c(=NC(=O)c2ccc3c(c2)OCO3)c(C#N)cc2c(=O)n3cccc(C)c3nc21	2.8	/	-2.7	/	/	/
COc1ccc(NC(=O)c2c(Nc3ccccc3)sc(C(=O)c3ccc(F)cc3)c2N)cc1	97.9	44.4	-9.3	-5.1	-3.1	-2.8
Cc1noc(C)c1COc1ccc(C(=O)OCC(=O)NC2CCCCC2C)cc1 (stereo not drawn)	7.0	7.6	-3.1	-6.8	11.3	-1.4
